Laboratory results from PubChem BioAssay (Tox21).
“And” between values parts separate entries of the source, which are not always exact repeats. Equal entries are not always repeated. Results filed as inconclusive are left out. Where a call stands in place of a potency, no number is given. The source made the active and inactive calls. The call rests on the fitted dose curve; in most records, active means well fitted cell-killing curve with a large enough effect in the repeat runs; inconclusive means weak or mixed curves, or effect the other way; inactive means no such curve, though single readings can be large or run the other way.

Assay: qHTS assay for identifying genotoxic compounds that show differential cytotoxicity against isogenic chicken DT40 cell lines with known DNA damage response pathways - wild type cell line (AID 743012); further: nearly all actives have a fitted effect of over 60% in size
Settings: DT40 wild type chicken cells viability, CellTiter-Glo, 40 h; series mostly up to 68.4 µM
Text: U.S. Tox21 Program National Center for Advancing Translational Sciences [NCATS] NIH Chemical Genomics Center [NCGC] U.S. Environmental Protection Agency [EPA] National Institutes of Environmental Health Sciences [NIEHS] National Toxicology Program [NTP] U.S. Food and Drug Administration [FDA] Tox21 Assay Overview: DNA repair pathways play a critical role in cellular homeostasis by repairing DNA damage induced by endogenous processes and xenobiotics. Isogenic chicken DT40 cell lines deficient in different DNA repair pathways can be used to identify genotoxic compounds and aid in characterizing the nature of the DNA damage induced. Two DNA repair-deficient cell lines with disrupted genes, Rad54/Ku70 or Rev3, were used to screen the Tox21 10K compound library. Possible genotoxicity was based on the presence of a significant increase in cytotoxicity in one or more of the DNA repair-deficient cell lines compared to that observed in the parental DNA repair-proficient cell line. CellTiter Glo viability assay (Promega, Madison, WI) was used to measure cell viability in these cells after compound treatment. This assay includes the data from the wild type cell line.
Tox21 Assay Protocol Summary: 300 DT40 wild type cells in 5 uL/well were dispensed into white, solid-bottom 1536-well plates using a Multidrop Combi (ThermoFisher Scientific, Waltham, MA) dispenser. After the assay plates were incubated at 37 C/5% CO2 for approximately 0.5 hour, 23 nL of compounds dissolved in DMSO, positive controls or DMSO only was transferred into the assay plate by a pintool work station (Kalypsys, San Diego, CA). The assay plates were incubated at 37 C/5% CO2 for 40 hours. After 5 uL per well of CellTiter-Glo reagent was added into each well of the assay plates, the plates were incubated for 30 min at room temperature and the luminescence intensity of the plates was measured using a ViewLux (PerkinElmer, Shelton, CT) plate reader.
Potency means the concentration at half of the fitted maximal effect.

Row | Compound | Potency
1 | CC[N+](CC)(CC)CCOC(=O)C(C1CCCC1)C1CCCC1 | 5.31 µM (active)
2 | C[Si](Cl)(c1ccccc1)c1ccccc1 | inactive
3 | CN(C)Cc1cc(C(C)(C)C)c(O)c(C(C)(C)C)c1 | 17.2 µM (active)
4 | Cc1ccc(N/N=c2\c(=O)cc/c(=N\Nc3ccc(S(=O)(=O)O)cc3)c2=O)c(C)c1 | inactive
5 | CC[N+](CC)(CC)CCOc1ccc(/C=C/c2ccccc2)cc1 | 944 nM (active) and 750 nM (active)
6 | FC(F)(F)c1cccc(Cl)c1 | inactive
7 | C=CC(=O)Nc1cc2c(Nc3ccc(F)c(Cl)c3)ncnc2cc1OCCCN1CCOCC1 | 5.31 µM (active)
8 | C#C[C@]1(OC(C)=O)CC[C@H]2[C@@H]3CCC4=C/C(=N/O)CC[C@@H]4[C@H]3CC[C@@]21CC | 9.44 µM (active)
9 | Cc1cc(-c2ccc(N=Nc3cc(S(=O)(=O)O)c4ccccc4c3N)c(C)c2)ccc1N=Nc1cc(S(=O)(=O)O)c2ccccc2c1N | 0.548 µM (active)
10 | c1ccc(C(O[C@@H]2CCCN(CCc3ccc4c(c3)OCO4)C2)c2ccccc2)cc1 | 38.6 µM (active)
11 | CCc1oc2ccccc2c1C(=O)c1cc(I)c(O)c(I)c1 | 29.8 µM (active)
12 | Cc1ccc(-c2ccccc2)cc1 | inactive
13 | O=[N+]([O-])c1ccc(O)cc1C(F)(F)F | 27.3 µM (active)
14 | Cc1ccc(O)c(O)c1 | 16.7 µM (active)
15 | O=[N+]([O-])c1ccc(F)c(Cl)c1 | inactive
16 | O=C(O)CN(CCN(CC(=O)O)CC(=O)O)CC(=O)O | inactive
17 | Nc1ccc(Oc2ccc(Cl)cc2)cc1 | inactive
18 | c1cnccn1 | inactive
19 | CC(C)Cn1cnc2c(N)nc3ccccc3c21 | inactive
20 | CCO[Si](OCC)(OCC)OCC | inactive

Row | Compound | Potency
21 | CC1=Nc2ccccc2C1(C)C | inactive
22 | CN1CCC[C@@H]1CCO[C@](C)(c1ccccc1)c1ccc(Cl)cc1 | 9.44 µM (active)
23 | C=C(C)c1cccc(C(=C)C)c1 | inactive
24 | Cc1cccc(C(=O)O)c1O | inactive
25 | CCCCCCCCCCOC(=O)c1ccccc1C(=O)OCCCCCCCC | inactive
26 | CC(=O)OCC=C(C)C | inactive
27 | Cc1c2ccccc2c(C)c2c1ccc1ccccc12 | 30.3 µM (active) and 3.06 µM (active)
28 | Cc1cc(-n2nc3ccc(Cl)cc3n2)c(O)c(C(C)(C)C)c1 | inactive
29 | CCCCCCCCCCC[C@@H](C[C@@H]1OC(=O)[C@H]1CCCCCC)OC(=O)[C@H](CC(C)C)NC=O | 1.06 µM (active)
30 | O=C(O)c1cc(=O)c2ccccc2o1 | inactive
31 | O=S(=O)(O)c1ccccc1/C=C/c1ccc(-c2ccc(/C=C/c3ccccc3S(=O)(=O)O)cc2)cc1 | inactive
32 | C1CCC(SSC2CCCCC2)CC1 | inactive
33 | CCC(C)[O-].CCC(C)[O-].CCOC(=O)/C=C(/C)[O-].[Al+3] | inactive
34 | CN1CCCCC1CCN1c2ccccc2Sc2ccc(S(C)=O)cc21 (stereo not given) | 29.8 µM (active)
35 | Cc1c(C)c2c(c(C)c1O)CC[C@@](C)(CCC[C@H](C)CCC[C@H](C)CCCC(C)C)O2 | inactive
36 | C#C[C@]1(OC(C)=O)CC[C@H]2[C@@H]3CCC4=C[C@@H](OC(C)=O)CC[C@@H]4[C@H]3CC[C@@]21C | 3.76 µM (active) and 6.68 µM (active)
37 | CCCCC(CC)CN1CN(CC(CC)CCCC)CC(C)(N)C1 (stereo not given) | 10.1 µM (active)
38 | CCCCCC/C=C\CCCCCCCC(=O)O | inactive
39 | C=CCCC(=O)/C=C/C1C(C)=CCCC1(C)C (stereo not given) | inactive
40 | Cc1c(C)c([N+](=O)[O-])c(C(C)(C)C)c([N+](=O)[O-])c1C | inactive
